Measurements reported in PubChem BioAssay AID430 (Sanford-Burnham Center for Chemical Genomics, 2006).
The whole screen tested about 63,000 compounds, of which about 1,100 (1.7%) were called active. Rule as the data show it: active = cytotoxicity above about 50%; inactive = the rest. Shown is part of a subset that was picked to be rich in actives. Results with a measured potency or affinity are listed apart.

assay: HPDE-C7 pancreatic duct cell viability loss – fluorescence, HTS (AID 430); details: HPDE-C7 pancreatic duct cells viability, at 10 µM, stronger effect = higher value;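 also: cells exposed to compound for 48 hours before viability readout; 0% = vehicle and 100% = reference cytotoxic drug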

Row | SMILES | cytotoxicity
1 | O=C(COc1ccccc1)N1CCN(C(=O)c2cccc(F)c2)CC1 | -40.5% (inactive)
2 | COc1ccc(N2CC(O)=C(c3nc4ccccc4s3)C2=N)cc1 | 5.8% (inactive)
3 | O=C(Nc1nc2ccccc2n1CCOc1ccccc1)c1ccco1 | -12.8% (inactive)
4 | Cn1c(C(=O)Nc2ccc3c(c2)OCCO3)cc2c(=O)n(C)c3ccccc3c21 | 60% (active)
5 | CC1(C)CC(n2c(NCCO)nc3c(c2=O)C2(CCCC2)Cc2ccccc2-3)CCO1 (configuration not stated) | 56.4% (active)
6 | CC1CC(C)CN(C(=O)c2cn(C)c3ccc(S(=O)(=O)N(C)C)cc3c2=O)C1 (configuration not stated) | 0.8% (inactive)
7 | CCCC(=O)Nc1cc(-c2nn(C)c(=O)c3ccccc23)ccc1N1CCCCC1 | -10.2% (inactive)
8 | CCC(CC)C(=O)Nc1nnc(-c2cccs2)s1 | 5% (inactive)
9 | COc1ccc(C)cc1S(=O)(=O)NC1CCCC1 | 8.4% (inactive)
10 | CS(=O)(=O)N1CCC(C(=O)N2CCC(Cc3ccccc3)CC2)CC1 | 1.2% (inactive)
11 | O=C(CSc1nc2ccccc2c(=O)n1Cc1ccco1)NCc1ccco1 | -1.8% (inactive)
12 | Cc1cc(C)cc(NC(=O)c2nnn(Cc3cc(C)ccc3C)c2N)c1 | 58.9% (active)
13 | N#CC1=C(N)NC(SCC(=O)O)=C(C#N)C12CCCC2 | 4.9% (inactive)
14 | c1ccc(C2=Nn3c(nnc3-c3cc(-c4ccccc4)n[nH]3)SC2)cc1 | 5.2% (inactive)
15 | Cc1nn(C(C)(C)C)c(OC(=O)c2ccc3c(c2)OCO3)c1S(=O)(=O)c1ccccc1 | 60.9% (active)
16 | CN(Cc1ccccc1)C(=O)CSc1nnc(-c2ccco2)n1-c1ccccc1 | -10.3% (inactive)
17 | CCOCC(=O)Nc1cccc(NC(C)=O)c1 | -3.5% (inactive)
18 | CCC(=O)Nc1cc(C(=O)NCC2CCCN2CC)c(OC)cc1N(C)C (configuration not stated) | -2.6% (inactive)
19 | N#Cc1ccc(-c2ccco2)nc1SCC(=O)c1ccc(Cl)cc1 | 21.1% (inactive)
20 | O=C(CN1CCN(c2ccccn2)CC1)N1c2ccccc2Sc2ccc(C(F)(F)F)cc21 | 22.1% (inactive)
21 | COC(=O)C1=C(C)N(c2cccc(Cl)c2)C(=O)C1 | -4.9% (inactive)
22 | CCCS(=O)(=O)N1CCC(C(=O)N2CCC(Cc3ccccc3)CC2)CC1 | 79.7% (active)
23 | CCc1c(C)nc2ncnn2c1N1CCC(C(=O)N2CCN(c3ccc(F)cc3)CC2)CC1 | -1.9% (inactive)

Row | SMILES | cytotoxicity
24 | O=C1CC(c2ccncc2)c2cc3c(cc2N1)OCCO3 (configuration not stated) | -10.2% (inactive)
25 | CC(C)Sc1nc2c(cnn2-c2ccccc2)c(=O)[nH]1 | -15.9% (inactive)
26 | CC(=NCC1CCCO1)C1=C(O)CC(C)(C)CC1=O (configuration not stated) | -12.6% (inactive)
27 | CCOC(=O)C1CCN(C(=O)c2sc3nc(-c4ccccc4)cn3c2C)CC1 | -0.3% (inactive)
28 | Cn1c(=Nc2ccc(N3CCOCC3)cc2)ccc2ccccc21 | 0.9% (inactive)
29 | CC(=O)C1=C(C)NC(SCC(=O)c2ccc(Cl)cc2Cl)=C(C#N)C1c1ccco1 (configuration not stated) | 40.9% (inactive)
30 | COC(=O)COc1ccc(S(=O)(=O)NCCC2=CCCCC2)cc1C | -2.4% (inactive)
31 | Nc1ccccc1OCCOCCOCCOc1ccccc1N | 5.3% (inactive)
32 | CCOC(=O)Nc1ccc2c(c1)N(C(=O)CCN1CCOCC1)c1ccccc1S2=O (configuration not stated) | 85.2% (active)
33 | c1cncc(-c2nc(NCc3ccco3)c3ccccc3n2)c1 | 5.3% (inactive)
34 | CCOC(=O)c1c(O)c2c(n(Cc3ccco3)c1=O)CCCC2 | -1.8% (inactive)
35 | CCOC(=O)c1cccc(C(=O)OCC)n1 | -1% (inactive)
36 | CC1(C)CC(=O)C(C=NC2CCCCC2)=C(O)C1 | -6.9% (inactive)
37 | COC(=O)c1ccccc1NC(=O)CN1CCN(C(=O)c2ccco2)CC1 | 4.2% (inactive)
38 | CN1CCN(C(=O)c2cccc(S(=O)(=O)N3CCCCC3)c2)CC1 | -2.6% (inactive)
39 | CSCCC(NC(=O)c1ccccc1)C(=O)NCc1ccco1 (configuration not stated) | -8.6% (inactive)
40 | COc1cc(OC)nc(NC(=O)COC(=O)C2CCCCC2)n1 | 8.7% (inactive)
41 | Cc1ccc(NC(=O)C2CCCN2S(=O)(=O)c2ccc(F)cc2)c(C)c1 (configuration not stated) | -6.1% (inactive)
42 | COc1ccc(-c2noc(CCC(=O)N3CCN(c4cc(C)ccc4C)CC3)n2)cc1 | 11.6% (inactive)
43 | CC(NC(=O)NC1CCCCC1)C(c1cccs1)N1CCOCC1 (configuration not stated) | -7.5% (inactive)
44 | COc1ccc(NC(=O)c2cnc3ccccn3c2=O)c(OC)c1 | 1% (inactive)
45 | Cc1cc(O)ccc1Nc1nc(-c2sc(N)nc2C)cs1 | 1.6% (inactive)
46 | CN1CCN(C(c2cccnc2)c2ccc3cccnc3c2O)CC1 (configuration not stated) | -9.1% (inactive)

Row | SMILES | cytotoxicity
47 | CCCCCn1c(CN2CCN(c3cccc(Cl)c3)CC2)nc2c1c(=O)[nH]c(=O)n2C | 43.9% (inactive)
48 | O=C(Nc1cccc(Cl)c1N1CCCC1)c1ccc(Br)o1 | 75% (active)
49 | CCOC(=O)c1cnc(SCC(=O)Nc2nnc(CC)s2)nc1N | -4.3% (inactive)
50 | C=CCn1c(SCC(=O)O)nnc1-c1cccc(Cl)c1 | 5.9% (inactive)
51 | CCSc1nc(C)c(CC)c(C)c1C(N)=O | 1.9% (inactive)
52 | Cc1ccc(-c2noc(CCC(=O)NCCCN3CCN(c4ccc(F)cc4)CC3)n2)cc1 | -1.5% (inactive)
53 | CCCSc1nnc(NC(=O)c2sc3nc(-c4cccs4)ccc3c2N)s1 | 41.2% (inactive)
54 | O=S(=O)(c1ccc2c(c1)nc1n2CCC1)N1CCOCC1 | 30.9% (inactive)
55 | CCCOc1ccc(C2C(=O)N(C3CCCCC3)CC(=O)N2CCC)cc1OC (configuration not stated) | -24.3% (inactive)
56 | O=C(CN(C1CCCCC1)S(=O)(=O)c1ccc(Cl)cc1)NCc1ccncc1 | -8.9% (inactive)
57 | CCC(Sc1nccn1C)C(=O)Nc1cccc2ccccc12 (configuration not stated) | -6.2% (inactive)
58 | Cc1cnc(NC(=O)CCCSc2nc3ccccc3s2)s1 | -1.8% (inactive)
59 | CC(=O)C(C)Oc1ccc2c3c(c(=O)oc2c1)CCCCC3 (configuration not stated) | -15.5% (inactive)
60 | COc1ccc(C2CC(=O)N3C(=C2C#N)SCC3(O)c2ccccc2)cc1 (configuration not stated) | 10.4% (inactive)
61 | CCN(C(=O)CSc1nc2nc(C)cc(C)n2n1)c1ccccc1 | -4% (inactive)
62 | Cc1nnc(SCc2ccc(F)cc2)s1 | 105% (active)
63 | O=C(Nc1ccc(N2CCOCC2)cc1)c1ccc2nc(-c3ccco3)c(-c3ccco3)nc2c1 | -9.4% (inactive)
64 | CN1CCCN(C(c2ccccc2)c2ccc(Cl)cc2)CC1 (configuration not stated) | 12.4% (inactive)
65 | CCn1c(N2CCC(Cc3ccccc3)CC2)nc2c1c(=O)[nH]c(=O)n2C | -25.9% (inactive)
66 | CC(C)CCn1c(SCC(=O)OCn2nnc3ccccc3c2=O)nc2ccccc2c1=O | -1.3% (inactive)
67 | CCC(NC(=O)Nc1nccs1)(C(F)(F)F)C(F)(F)F | -7% (inactive)
68 | CCOC(=O)c1sc(NC(=O)c2c(C)nn(Cc3ccccc3)c2C)cc1C | 72.7% (active)
69 | Cc1c(C(=O)Nc2ccc(F)cc2)oc2ccc(S(=O)(=O)N3CCC4(CC3)OCCO4)cc12 | 11.5% (inactive)

Row | SMILES | cytotoxicity
70 | COc1cccc(N2CCN(c3ncnc4c3[nH]c3ccc(F)cc34)CC2C)c1 (configuration not stated) | 114% (active)
71 | CC(C)CCNc1nc2c(c(=O)n(Cc3cccc(F)c3)c(=O)n2C)n1C | 35.2% (inactive)
72 | CC(=O)/C=C(/C)NC(Cc1c[nH]c2ccccc12)C(=O)O (configuration not stated) | 2.1% (inactive)
73 | O=C(NC1CCCCCCC1)c1c(O)c2ccccc2[nH]c1=O | -13.7% (inactive)
74 | O=C(Nc1nnc(C2CC2)o1)c1ccc(S(=O)(=O)N2CCCc3ccccc32)cc1 | 73.6% (active)
75 | O=C(CCN1CCc2ccccc2C1)Nc1ccc2c(c1)OCO2 | 2.3% (inactive)
76 | COc1cc(-c2ccc(NC(=O)CN3CCCCC3)c(OC)c2)ccc1NC(=O)CN1CCCCC1 | -11.3% (inactive)
77 | Cc1cccc(S(=O)(=O)Nc2cccc(-c3cn4ccsc4n3)c2)c1 | 36.1% (inactive)
78 | Cc1ccccc1Cn1cc(NC(=O)c2noc3c2CC(C(C)(C)C)CC3)cn1 (configuration not stated) | 25.7% (inactive)
79 | CCOC(=O)c1ccccc1NCN1C(=O)CSC1=O | -1.8% (inactive)
80 | CC(C)CCNC(=O)c1cccc(Cl)c1 | 1.2% (inactive)
81 | O=C(O)CCC1COc2ccccc2O1 (configuration not stated) | -3.3% (inactive)
82 | O=C(COc1cccc2cccnc12)Nc1nccs1 | 8.2% (inactive)
83 | CSCC[C@@H](Nc1nc(-c2ccccc2)nc2c1oc1ccccc12)C(=O)O | 7.2% (inactive)
84 | CCCOC(=O)c1ccc(OC(=O)c2ccco2)cc1 | -5.8% (inactive)
85 | Cc1[nH]n2c(=O)cc(C(C)(C)C)nc2c1-c1ccccc1 | 76.6% (active)
86 | Nn1c(Cc2ccccc2F)nnc1SCC(=O)N1CC(=O)Nc2ccccc21 | -3.4% (inactive)
87 | COC(=O)CSC1=C(C#N)C(c2ccccc2)CC(=O)N1 (configuration not stated) | -10% (inactive)
88 | Cc1nnc2n1N=CC=C(C(C)(C)C)S2 | -5.2% (inactive)
89 | CCCc1nc(SCC(=O)N2CCc3ccccc32)c2c(=O)n(C)c(=O)n(C)c2n1 | 5.3% (inactive)
90 | Cc1nc(SCC(=O)Nc2c(C)n(C)n(-c3ccccc3)c2=O)n[nH]1 | -18.3% (inactive)
91 | CC(C)c1[nH]nc2c1C(C(C)C)C(C#N)=C(N)O2 (configuration not stated) | -24.3% (inactive)
92 | Cc1ccc2c(c1)nnn2C1CCN(CC(=O)Nc2ccccc2N2CCOCC2)CC1 | 11% (inactive)
